From paper PMC4102417

tested on: murine 3T3 fibroblasts; assay: primary screen, percent viability or growth; higher = less effect of the substance
Description: Similarly, for measuring the cytotoxicity concentration (CC50) for 3T3 fibroblast cells, cultures were incubated with drugs for 72 hours and developed using Alamar Blue (Alamar Biosciences Inc, Sacramento, CA) as previously described.

Row | SMILES | Mammalian (3T3) cell % growth at 10 uM
1 | CC(=O)OC1CC2C(C)(C)C(O)CCC2(C)C2CCC3(C)C(c4ccoc4)OC(=O)C4OC43C12C (stereo not drawn) | 76.3%
2 | COC1C=CC23c4cc5c(cc4CN(CC2O)C3C1)OCO5 (stereo not drawn) | 36.2%
3 | COc1cc(/C=C/C(=O)N2CCC=CC2=O)cc(OC)c1OC | 1%
4 | COC(=O)[C@H]1[C@H]2C[C@@H]3c4[nH]c5cc(OC)ccc5c4CCN3C[C@H]2C[C@@H](OC(=O)c2cc(OC)c(OC)c(OC)c2)[C@@H]1OC | 100%
5 | COC(=O)C1=C(C)NC(C)=C(C(=O)OC)C1c1ccccc1[N+](=O)[O-] | 1.7%
6 | COc1ccc2c(c1)[nH]c1c(C)nccc12 | 87.2%
7 | N#Cc1nn(-c2c(Cl)cc(C(F)(F)F)cc2Cl)c(N)c1S(=O)C(F)(F)F (stereo not drawn) | 100%
8 | Cl.Cl.O=C1c2c(O)ccc(O)c2C(=O)c2c(NCCNCCO)ccc(NCCNCCO)c21 | 14%
9 | CN1CCC(=C2c3ccccc3CCc3sccc32)CC1.O=C(O)CC(O)C(=O)O | 86.5%
10 | COc1cc2nc(N3CCN(C(=O)c4ccco4)CC3)nc(N)c2cc1OC.Cl | 70.7%
11 | CN1CCC(=C2c3ccccc3Sc3ccccc32)CC1 | 98.5%
12 | CC1=CC(=O)c2ccccc2C1=O | 0.5%
13 | COc1cc2c(cc1OC)C1C(=O)c3ccc4oc(C(C)C)cc4c3OC1CO2 (stereo not drawn) | 39.7%
14 | O=c1cc(-c2ccccc2)oc2c(O)c(O)ccc12 | 72.6%
15 | CC(=O)OC1c2c(ccc3ccc(=O)oc23)OC(C)(C)C1OC(=O)CC(C)C (stereo not drawn) | 81.2%
16 | CCCCCCCCCCCCCC(=O)O[C@@H]1[C@@H](C)[C@@]2(O)[C@@H](C=C(CO)C[C@]3(O)C(=O)C(C)=C[C@@H]23)[C@@H]2C(C)(C)[C@]12OC(C)=O | 89.2%
17 | C[C@H]1CC[C@]2(NC1)O[C@H]1C[C@H]3[C@@H]4CC[C@H]5C[C@@H](O[C@@H]6O[C@H](CO)[C@H](O[C@@H]7O[C@H](CO)[C@@H](O)[C@H](O[C@@H]8OC[C@@H](O)[C@H](O)[C@H]8O)[C@H]7O[C@@H]7O[C@H](CO)[C@@H](O)[C@H](O)[C@H]7O)[C@H](O)[C@H]6O)CC[C@]5(C)[C@H]4CC[C@]3(C)[C@H]1[C@@H]2C | 0.1%

Row | SMILES | Mammalian (3T3) cell % growth at 10 uM
18 | CC(=O)Oc1ccc(/C=C/c2cc(OC(C)=O)cc(OC(C)=O)c2)cc1 | 31.6%
19 | CCC(=O)O[C@H]1CC[C@H]2[C@@H]3CCc4cc(O)ccc4[C@H]3CC[C@]12C | 100%
20 | CC(C1OC(C)(C)C(O)C1O)C1CCC2(C)C3=CCC4C(C)(C)C(=O)CCC4(C)C3CCC12C (stereo not drawn) | 92.7%
21 | COc1ccc(-c2coc3cc(O)ccc3c2=O)c(O)c1O | 1.4%
22 | Clc1ccc(C(OCCN2CCCCC2)c2ccccc2)cc1 (stereo not drawn) | 100%
23 | NS(=O)(=O)c1cc(C(=O)O)c(NCc2ccco2)cc1Cl | 79.1%
24 | CNCCC=C1c2ccccc2CCc2ccccc21 | 100%
25 | CCC1(O)CC2CN(CCc3c([nH]c4ccccc34)C(C(=O)OC)(c3cc4c(cc3OC)N(C)C3C(O)(C(=O)OC)C(OC(C)=O)C5(CC)C=CCN6CCC43C65)C2)C1.O=S(=O)(O)O (stereo not drawn) | 36.2%
26 | Oc1ccc(/C=C\c2cc(O)cc(O)c2)cc1 | 24.8%
27 | COc1ccc2[nH]cc(CCN)c2c1.Cl | 24.2%
28 | O=C1C=C2C(=CCOC2O)O1 (stereo not drawn) | 0.5%
29 | COc1ccc2c(c1)OCC(Cc1ccc(OC)c(OC)c1)C2=O (stereo not drawn) | 84.5%
30 | O=c1cc(-c2ccc(O)cc2)oc2cc(O)cc(O)c12 | 73.6%
31 | O=c1cc(-c2ccccc2)oc2cc(O)cc(O)c12 | 43%
32 | CCOC(=O)C1=C(COCCN)NC(C)=C(C(=O)OC)C1c1ccccc1Cl.O=S(=O)(O)c1ccccc1 (stereo not drawn) | 100%
33 | Oc1cc2c(cc1O)C1c3ccc(O)c(O)c3OCC1(O)C2 (stereo not drawn) | 100%
